Source: PubChem BioAssay
A selection: hits, their analogues and other compounds. The true share with any hit is near 8.5%.
ALDH1A1 inh – inhibitors of human aldehyde dehydrogenase 1A1 | P00352 | Purified ALDH1A1, NADH fluorescence, propionaldehyde substrate | Potency, µM (doses to about 75.3 µM), for the others: at the highest dose activity, negative = inhibition, actives largely listed as inhibitors | 220,000 tested, 7.3% active;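 note: potency is the fitted concentration of half-maximal effect; plate controls were no enzyme wells and a reference inhibitor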
GoLoco inh red – RGS12 GoLoco-Gai1 interaction inhibition. Potency, µM (highest dose often 61.6 µM), for the others: at the top dose activity, negative = inhibition, actives largely listed as inhibitors. AID 880. Gai1:RGS12 GoLoco peptide FP, rhodamine, 10 min. P63096. 230,000 tested, 0.44% active; active = well fitted inhibition curve with a large enough effect, not every such curve was filed as active; inactive = no such curve, though single readings can be large or run the other way; note: potency is the fitted concentration of half-maximal effect; nearly all actives have a fitted effect of over 30% in size
KDM4E inh – blocks human JMJD2E demethylase activity; Potency, µM (doses to about 57.1 µM), for inactives: top-dose activity change, negative = inhibition, actives largely listed as inhibitors; JMJD2E catalytic domain, FDH-coupled NADH fluorescence (FDH is formaldehyde dehydrogenase); 230,000 tested, 1.6% active; B2RXH2;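 note: potency is the fitted concentration of half-maximal effect; 0% = wells with enzyme and -100% = buffer wells without enzyme; nearly all actives have a fitted effect of over 50% in size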
FBPA coupling cs – inhibits coupling enzyme system, counter-screen for aldolase hits. coupling enzyme system counterscreen, AmpLite Red fluorescence. activity change, negative = inhibition, % at 58.2 µM, hits read low. 290,000 tested, 0.67% active; in the data active = activity change below about -30%
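Activity here indicates interference with the coupling reaction, not aldolase inhibition. Compounds at 57.5 uM final met coupling enzymes for 10 min at RT; substrate and AmpLite Red detection followed, with a 525/598 nm fluorescence read after 20 min.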
NPSR antag – antagonists of human neuropeptide S receptor cAMP signaling; CHO-NPSR cells, cAMP TR-FRET, antagonist mode; 220,000 tested, 1% active; Q6W5P4; Potency, µM (titrated, usually from 38.3 µM), for inactives: at the highest dose activity change, negative = inhibition, hits mostly inhibitors; active = well fitted curve in the direction sought with a large enough effect; inconclusive = small, poorly fitted or top-dose-only effect, or another doubt; inactive = no such curve, though single readings can be large; an effect the other way counts as inactive or inconclusive; note: potency is the fitted concentration of half-maximal effect; nearly all actives have a fitted effect of over 50% in size
Target sequence (Q6W5P4 whole entry, looked up): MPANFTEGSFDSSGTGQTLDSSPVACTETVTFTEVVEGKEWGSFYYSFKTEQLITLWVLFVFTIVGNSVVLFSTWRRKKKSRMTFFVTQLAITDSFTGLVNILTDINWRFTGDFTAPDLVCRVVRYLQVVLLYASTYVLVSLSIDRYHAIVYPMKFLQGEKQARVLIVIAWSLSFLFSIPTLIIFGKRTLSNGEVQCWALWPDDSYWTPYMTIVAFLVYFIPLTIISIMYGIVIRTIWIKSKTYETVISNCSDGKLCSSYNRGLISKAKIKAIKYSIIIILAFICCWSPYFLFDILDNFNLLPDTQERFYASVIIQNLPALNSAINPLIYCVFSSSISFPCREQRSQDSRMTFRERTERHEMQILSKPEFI
Sfp inh – inhibitors of Bacillus subtilis Sfp phosphopantetheinyl transferase; Q9F4F7; 310,000 tested, 3.5% active; Biochemical Sfp PPTase activity, qHTS; AID 1490; Potency, µM, inactives show largest response in the series, negative = inhibition, usual class: inhibitors; active = well fitted curve in the direction sought with a large enough effect; inconclusive = small, poorly fitted or top-dose-only effect, or another doubt; inactive = no such curve, though single readings can be large; an effect the other way counts as inactive or inconclusive;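 note: the enzyme is Sfp with the accession as filed and its product quenches rhodamine fluorescence; potency is the fitted concentration of half-maximal effect; 0% = enzyme reaction without inhibitor and -100% = no enzyme wells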
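Fluorescence-quenching assay: 15 nM Sfp-PPTase preincubated 15 min at room temperature with compound, then 5 uM rhodamine-CoA and 12.5 uM BHQ-2-labelled YbbR peptide added. Fluorescence (ex 525/em 598 nm) read at start and after 30 min; difference gives rate.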
* marks the source's active call; other numbers are inactive results; ? = inconclusive; · = no result shown; ! = not active in a repeat; [ ] = another dose, or the depositor's remark. Unless noted, calls come from the whole dose curve; as a rule, active = well fitted inhibition curve with a large enough effect (not every such curve was filed as active); inconclusive = small, poorly fitted or top-dose-only effect, or another doubt; inactive = no such curve, though single readings can be large or run the other way. Unless noted, % is set by controls: 0 for no effect and ±100 for the full control effect.

SMILES	ALDH1A1 inh	GoLoco inh red	KDM4E inh	FBPA coupling cs	NPSR antag	Sfp inh
CN1CCN(C(c2ccccc2)c2nnnn2Cc2ccccc2)CC1 (stereo unspecified)	10.9%	-0.4%	19.6%	1.1	7.7%[46.1 µM]	15.4%
Cc1snc2sc(C(=O)c3ccc(Br)cc3)c(N)c12	6.0%	-53.4%	7.7%	1.5	-5.8%[46.1 µM]	?
CC(=O)Nc1c(O)nc(SCC(=O)Nc2ccc(C(C)=O)cc2)[nH]c1=O	11.2µM*	6.7%	3.6%	-0.3	-9.1%[46.1 µM]	-25.3%
Cc1cc(=O)oc2cc(OCC(=O)N3CCOCC3)ccc12	?	-13.3%	?	-0.9	10.8%[46.1 µM]	31.6µM*
O=C(Cc1ccc(Cl)cc1)Nc1ccc(SC(F)F)cc1	1.7%	9.0%	5.4%	-1.4	-41.0%	7.1%
O=C(CCC(=O)Nc1ccc(F)cc1)N/N=C/c1ccccc1O	1.3%	12.4%	25.1µM*	-2.2	4.7%	19.7%
CC(C)c1ccc(/C(C(=O)O)=C(\O)C(=O)O)cc1	1.9%[13.5 µM]	8.7%[14.2 µM]	·	·	·	·
O=[N+]([O-])c1cc(S(=O)(=O)NCCN2CCOCC2)ccc1Sc1nnnn1-c1ccccc1	14.1µM*	-1.0%	6.1%	-18.5	-10.6%	1.6%
CCc1ccccc1OC[C@@H](O)CN[C@H]1CCCc2ccccc21	-0.5%	7.9%	-5.8%	-0.5	·	50.1µM*
CCOC(=O)C(Cc1ccc(OC)c([N+](=O)[O-])c1)NC(=O)CCC(=O)Nc1ccc(C)cc1 (stereo unspecified)	14.1µM*	7.9%	-4.9%	1.8	-7.7%	16.4%
CC(=O)c1ccc(NC(=S)N2C(C)CCCC2C)cc1 (stereo unspecified)	-11.0%	·	-6.2%	-1.2	-10.5%[46.1 µM]	44.7µM*
O=C(CSc1cccc[n+]1[O-])Nc1cc([N+](=O)[O-])ccc1Cl	-13.1%	-6.2%	3.4%	1.5	13.4%	-6.4%
COc1ccccc1NS(=O)(=O)c1cccc2cccnc12	?	7.2%	-4.6%	-10.1	-19.1%[46.1 µM]	22.3%
Cc1ccc(C(=O)CSC2=NC(N)=C(C#N)C3(CCCCC3)C2C(N)=O)cc1 (stereo unspecified)	-12.1%	5.0%	-4.6%	-2.3	-9.0%[46.1 µM]	44.7µM*
O=C(Cl)c1cccc([N+](=O)[O-])c1	11.2µM*	-1.5%	·	·	·	·
O=C1[C@H]2[C@H]3[C@H](O)[C@H](O)C/C(=N/OC[C@@H](O)COCc4ccco4)[C@@H]3CC[C@@H]2C(=O)N1Cc1ccc2c(c1)OCO2	8.3%[13.5 µM]	·	·	0.7	·	-4.7%
O=C(c1ccc(S(=O)(=O)N2CCCCC2)cc1)N1CCN(CCN2C(=O)c3cccc4cccc(c34)C2=O)CC1	0.631µM*	1.3%	310.4%	0.1	-15.0%	15.1%
COc1ccc(C2C(C(=O)c3ccc(C)o3)=C(O)C(=O)N2Cc2ccco2)cc1OC (stereo unspecified)	·	·	·	·	·	44.7µM*
CCCCCCCNC(=O)c1ccc(N2CCC3(CC2)OCCO3)c([N+](=O)[O-])c1	25.1µM*	-0.6%	-7.6%	-2.5	-37.6%	5.2%
C=C1CCN([C@@H](C)C(=O)NCCCCCC)S(=O)(=O)c2ccccc21	·	0.4%	14.9%	-1.5	-4.8%	8.5%
CC(C)CC1=NN2C(=N)/C(=C\c3coc4ccccc4c3=O)C(=O)N=C2S1	11.2µM*	-9.5%	?	4.5	-55.1%	-20.3%
CCOC(=O)Cn1c(=O)c2c(nc(N3CCCCC3)n2Cc2ccccc2)n(C)c1=O	14.1µM*	4.4%	-1.1%	2.2	?	-1.8%
CCOCCCNC(=O)CSc1nnc(-c2ccc(S(=O)(=O)N3CCCC3)cc2)n1C	·	·	·	1.0	·	7.2%
CN(C)C(=O)c1cn(-c2ccccc2)nc1-c1cccc([N+](=O)[O-])c1	8.91µM*	6.6%	2.9%	-2.0	-3.4%	1.6%
Cc1ccccc1OCc1nnc(SCC(=O)Nc2ccc3nc(SCC(=O)Nc4ccccc4)sc3c2)n1C	12.6µM*	48.6%	5.0%	1.8	-15.7%	7.7%
O=C(c1cncs1)N1CCCC(CNS(=O)(=O)c2cccs2)C1 (stereo unspecified)	?	3.2%	3.5%	-0.5	1.2%	6.7%
CC(C)CC(c1nnnn1C1CCCC1)N1CCC(C(N)=O)CC1 (stereo unspecified)	22.4µM*	4.6%	5.6%	1.9	3.4%	17.8%
Cc1ccccc1N(CC(=O)NC1CCCCC1)C(=O)CNC(=O)c1cccs1	·	·	·	-0.8	·	9.8%
